Screening results deposited in PubChem by National Center for Advancing Translational Sciences (NCATS).
The list is not random: actives were taken first. Their share in the collection is about 3.2%.
Hsp90 Hop PPI: changes Hsp90-Hop TPR2A binding signal, up or down; AlphaScreen TPR2A-His6 binding biotin-Hsp90 C-terminal peptide; 0.44% of 71,000 active; AID 595; Potency, µM (series often up to 57 µM), without a hit: at the top dose activity change, negative = inhibition; active = well fitted curve in either direction with a large enough effect; inconclusive = small, poorly fitted or top-dose-only effect, or another doubt; note: % is set by controls: 0 for no effect and ±100 for the full control effect
USP2a inh: inhibitors of human ubiquitin-specific protease USP2a; O75604; USP2a enzymatic assay, qHTS inhibition; Potency, µM (titrated, usually from 38.3 µM), for the others: top-dose activity change, negative = inhibition, actives largely listed as inhibitors; 0.1% of 60,000 active; AID 927; note: nearly all actives have a fitted effect of over 60% in size
Target sequence (O75604 whole entry, looked up): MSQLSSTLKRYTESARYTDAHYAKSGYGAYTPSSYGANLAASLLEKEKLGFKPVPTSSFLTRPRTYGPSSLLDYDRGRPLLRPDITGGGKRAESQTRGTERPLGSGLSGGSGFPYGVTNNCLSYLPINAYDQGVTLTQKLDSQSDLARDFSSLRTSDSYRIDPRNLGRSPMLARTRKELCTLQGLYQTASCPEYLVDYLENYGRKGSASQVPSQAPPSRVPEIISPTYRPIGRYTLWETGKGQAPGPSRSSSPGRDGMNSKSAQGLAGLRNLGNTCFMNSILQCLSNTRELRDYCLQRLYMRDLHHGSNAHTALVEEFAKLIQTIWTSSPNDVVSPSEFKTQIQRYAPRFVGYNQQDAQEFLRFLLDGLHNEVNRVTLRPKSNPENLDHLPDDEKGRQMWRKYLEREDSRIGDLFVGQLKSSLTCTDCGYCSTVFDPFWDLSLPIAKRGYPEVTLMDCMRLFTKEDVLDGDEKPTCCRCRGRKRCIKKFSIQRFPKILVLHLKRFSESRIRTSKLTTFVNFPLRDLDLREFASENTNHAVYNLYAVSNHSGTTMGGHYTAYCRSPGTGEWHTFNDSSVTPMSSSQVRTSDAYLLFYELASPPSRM
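Coupled readout: USP2-cleaved Ub-PLA2 (20nM final) turns over NBD C6-HPC (20uM final), Ex 460nm/Em 535nm after 2.5 h, time-zero read flagging artifacts. Enzyme (20nM final, pH 8.0 Tris) given 30 min RT with compound first; NEM defines full inhibition.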
Tau fil binding: binds recombinant human tau filaments | P10636 | recombinant tau filaments, thioflavin S fluorescence, 15 h; filaments grown with octadecylsulfate alongside compound | Potency, µM (doses to about 57.1 µM), inactives show at the highest dose activity change, negative = inhibition | 2% of 71,000 active | AID 596;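 note: % is set by controls: 0 for no effect and ±100 for the full control effect; actives lower thioflavin S fluorescence by blocking filaments or displacing dye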
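His-tagged recombinant human tau (exons 2, 3 and 10 included), 1 uM, was induced to fibrillize by 30 uM sodium octadecylsulfate with compound present. After 15 h at 37 C, thioflavine S fluorescence (ex 450, em 510 nm) was read.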
15-hLO inh: inhibitors of human 15-lipoxygenase (ALOX15); P16050; purified 15hLO-1, xylenol orange hydroperoxide absorbance; Potency, µM (doses to about 57.1 µM), inactives show top-dose activity change, negative = inhibition, actives largely listed as inhibitors; 1.4% of 74,000 active; AID 887; note: % is set by controls: 0 for no effect and ±100 for the full control effect; nearly all actives have a fitted effect of over 55% in size
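Purified human 15hLO-1 (40 nM final) in 25 mM Hepes pH 7.5, 0.01% Triton X-100 was preincubated with compound 15 min at room temperature, then reacted 6 min with 50 uM arachidonic acid; hydroperoxide detected by Fe-XO, 573/405 nm absorbance ratio.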
Numbers without * were called inactive; i = inactive; u = inconclusive; x = not tested or not shown; [ ] = another dose, or the depositor's remark. Unless noted, calls come from the whole dose curve; as a rule, active = well fitted curve in the direction sought with a large enough effect; inconclusive = small, poorly fitted or top-dose-only effect, or another doubt; inactive = no such curve, though single readings can be large; an effect the other way counts as inactive or inconclusive. Potency is the fitted concentration of half-maximal effect.

SMILES | Hsp90 Hop PPI | USP2a inh | Tau fil binding | 15-hLO inh
COc1cccc(-c2cnc(NCc3cc(Cl)ccc3O)n2C)c1 | u | -2% | 30% | 32µM*
COC(=O)c1c(C(=O)OC)c2n(c1C)Cc1ccccc1C2 | -4% | -6% | -26% | 7.9µM*
Cn1c2c(c3ccccc31)CC/C2=N\O | -8% | x | 4% | 25µM*
FC(F)C(F)(F)C1=CC(c2cccs2)=NCCN1 | -6% | 10% | 16µM* | -2%
O=c1cc(-c2ccc(O)c(O)c2)oc2ccccc12 | x | -6% | x | 1.6µM*
CCc1ccc(NC(=O)NCCN2CCc3ccccc3C2)cc1 | -7% | 12% | 13µM* | u
N#Cc1c(-c2ccccc2)cc(-c2ccco2)c(C#N)c1N | u | u | 43% | 7.9µM*
Cc1ccc(-n2nc3ccc(N)cc3n2)cc1 | -3% | x | 13µM* | -19%
Cc1cc(C)n(-c2ccc(C(=O)OCC(=O)c3ccc(Br)s3)cc2)n1 | -2% | 49% | 13µM* | -10%
COc1ccc(N2CCN(Cc3cc(=O)oc4ccc(Cl)cc34)CC2)cc1 | -3% | 13% | -13% | 4%
O=C(Cc1ccccc1)Nc1cccc(N2CCCC2)c1 | -18% | 20% | 25µM* | -5%
CCOC(=O)N1CCN(C(=O)c2ccc(NC(=O)c3ccc(C)cc3)cc2)CC1 | -4% | 22% | 4% | 4%
Clc1ccc(-c2nc3nc4ccccc4nc3n2Cc2ccco2)cc1 | -2% | 10% | u | -3%
COC(=O)C1=C(C)NC(C)=C([N+](=O)[O-])[C@@H]1c1ccccc1C(F)(F)F | -12% | x | 32µM* | -3%[25.6 µM]
CN(O)/C=c1/ccc2c(n1)C(=O)C=CC=2 | 2µM* | 23% | -23% | 44%
Cn1nc(C(=O)Nc2sccc2C(N)=O)ccc1=O | 0% | 14% | 25µM* | 1%
Cc1c2ccccc2c(CSC(=N)N)c2ccccc12 | 14%[11 µM] | x | -8%[11.4 µM] | 0%[11.4 µM]
Oc1cc(O)c2c(c1)O[C@H](c1ccc(O)c(O)c1)[C@H](O)C2 | -6%[26 µM] | -10%[17.1 µM] | 3%[25.6 µM] | -15%[25.6 µM]
CC1(C)CCC(NC(=O)[C@H](N)CCC(=O)O)CC1 | 5% | -2% | -7% | 4%
N#C/C(=C\c1ccc(O)c(O)c1)C(=O)c1ccc(O)c(O)c1 | u | -14% | 3% | 4µM*
N=c1c(C(=O)NCc2ccc(F)cc2)cc2c(=O)n3ccccc3nc2n1CCCN1CCOCC1 | 0% | 6% | 0.79µM* | 3%
Cc1ccc2c(c1)c1cccc3c1n2CCN3CCC(N)=O | u | 28% | 5µM* | 13µM*
Cn1nnnc1SCc1csc(Nc2ccccc2)n1 | -1% | 9% | -12% | -6%
COCCn1c(=O)c(-c2cn(C)c3ccccc23)nc2cnc(Oc3ccc(OC)cc3)nc21 | -5% | 149% | 62% | -12%
COCC(=O)N1CCC2(CC1)CCN(c1cccc(-c3ccccc3)c1)CC2 | -23% | 175% | -16% | -3%
SMILES | Hsp90 Hop PPI | USP2a inh | Tau fil binding | 15-hLO inh
CCOc1ccccc1C1CC(=O)Nc2cc3c(cc21)OCCO3 (configuration not stated) | -11% | -4% | 30% | -9%
CCCCOc1cccc(C(=O)Nc2ccc(N3CCN(CC)CC3)cc2)c1 | -5% | 7% | 20µM* | -8%
CCOc1ccccc1N1CCN(Cc2cccc(OC)c2OC)CC1 | x | x | x | -18%
C[C@H]1COC(=O)[C@H]2CCCN2C(=O)[C@@H](C)COC(=O)[C@H](Cc2ccccc2)NC1=O | x | x | x | 0%[11.4 µM]
O=C1N=c2ccccc2=C1c1sc(=S)n(CC2CCCO2)c1O (configuration not stated) | -3% | -1% | -11% | -5%
COC(=O)c1ccc(C(=O)Nc2ccc(N)cc2N)cc1 | -19% | 2% | 13µM* | -23%
CCOc1ccccc1N1Cc2cc(C)c(C)cc2C1 | u | x | 7.9µM* | -25%
O=C(c1ccncc1)N1CCC2(CC1)CN(c1ccccc1)C2 | -9% | -9% | -13% | 6%
CCN(CCCNC(=O)CN(C)S(=O)(=O)c1cccc2nsnc12)c1cccc(C)c1 | -16% | 12% | 16µM* | -11%
CCCCOC(=O)C(C#N)c1nc2ccccc2nc1N1CCOCC1 (configuration not stated) | u | 8% | 4µM* | -22%
Cn1cccc1C(=O)N1CCC[C@@]2(CCN(c3ccncc3)C2)C1 | -6% | 0% | 14% | 5%
Cc1[nH]n(-c2ccccc2)c(=O)c1-c1ccccc1 | -7% | 3% | -4% | 4µM*
Cc1ccc(C)c(C(=O)c2c(C)nc3sccn23)c1 | 1% | 4% | -8% | 16µM*
